Sampled rows, rich in hits. Any-hit rate of the full collection: about 7.4%.
FLuc modulator: firefly luciferase modulation, counter-screen for miR-21 project | 360,000 tested, 6.9% active | Potency, µM (highest dose often 57.5 µM), usual class: inhibitors | purified FLuc, Km substrates, luminescence inhibition | P08659; also: nearly all actives have a fitted effect of over 55% in size
Target sequence (P08659 whole entry, looked up): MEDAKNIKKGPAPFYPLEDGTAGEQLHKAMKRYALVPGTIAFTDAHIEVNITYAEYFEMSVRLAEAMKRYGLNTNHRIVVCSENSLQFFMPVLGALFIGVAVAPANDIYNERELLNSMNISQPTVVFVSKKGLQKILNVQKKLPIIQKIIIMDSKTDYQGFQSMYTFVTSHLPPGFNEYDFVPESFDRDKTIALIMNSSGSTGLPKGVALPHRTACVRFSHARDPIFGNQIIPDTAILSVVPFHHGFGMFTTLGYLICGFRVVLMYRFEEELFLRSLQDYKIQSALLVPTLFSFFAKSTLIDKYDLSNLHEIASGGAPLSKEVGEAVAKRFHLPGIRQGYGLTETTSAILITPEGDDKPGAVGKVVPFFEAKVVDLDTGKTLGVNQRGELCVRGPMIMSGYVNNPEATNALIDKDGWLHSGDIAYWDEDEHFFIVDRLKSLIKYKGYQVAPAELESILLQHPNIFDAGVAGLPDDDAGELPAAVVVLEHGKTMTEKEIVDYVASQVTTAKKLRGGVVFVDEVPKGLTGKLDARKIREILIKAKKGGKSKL
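Biochemical qHTS of compounds, final roughly 60 µM downward over six points, against 10 nM purified firefly luciferase using Km concentrations of substrates (10 uM D-luciferin, 10 uM ATP) in Tris acetate pH 7.5 buffer; luminescence output.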
SMN2 splice up: SMN2 splice variant enhancement; HEK293 SMN2-luciferase splicing reporter, luminescence, 30-36 h; Potency, µM (doses to about 46.1 µM), hits mostly activators; 210,000 tested, 2.8% active; AID 1458; also: nearly all actives have a fitted effect of over 55% in size
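HEK293 cells carry an SMN2 […]–luciferase reporter in which exon 7 inclusion puts luciferase in frame. Cells were plated 10-12 h before compound addition, then incubated 30-36 h at 37C. ONE-Glo luminescence was read; sodium butyrate at 4.5 mM final served as control.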
NPC1 prom act: activates the NPC1 promoter; 320,000 tested, 2.4% active; AID 485313; Huh7 NPC1 promoter luciferase reporter, 24 h; Potency, µM (top dose mostly 9.22 µM), hits mostly activators; also: nearly all actives have a fitted effect of over 60% in size
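Stably transfected Huh7 (NPC1 promoter→luciferase), 1500 cells/well in Opti-MEM + 10% FBS, 2 h settle, then compound 24 h at 37 °C. Luminescence after 10 min with Amplite reagent.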
Rab9 promoter act: activates the Rab9 promoter | Huh7 Rab9 promoter-luciferase reporter, luminescence, 24 h | Potency, µM (series often up to 9.22 µM), hits mostly activators | 320,000 tested, 2.8% active | AID 485297; also: nearly all actives have a fitted effect of over 60% in size
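Luminescence read-out: Huh7 cells stably expressing Rab9-luciferase, treated 24 h with compound at 37 °C, then lysed with luciferase reagent for 10 min at ambient before reading.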
ELG1 genotoxic: induces genotoxicity in HEK293T cells with luciferase-tagged ELG1; HEK293T ELG1-luciferase reporter, luminescence, 16 h; 330,000 tested, 1.3% active; Potency, µM (highest dose often 46 µM), actives largely listed as activators; also: nearly all actives have a fitted effect of over 60% in size
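DMSO vehicle served as control against compound-treated ELG1-luciferase HEK293T cells; exposure lasted 16 hr at 37 °C and 5% CO2, followed by ONE-Glo luminescence detection after 30 min.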
Hits are given with their value; n = inactive; u = inconclusive; x = not tested or not shown; [ ] = dose if it differs, or a comment. Calls follow the shape of the dose curve; as a rule, active = well fitted curve in the direction sought with a large enough effect; inconclusive = small, poorly fitted or top-dose-only effect, or another doubt; inactive = no such curve, though single readings can be large; an effect the other way counts as inactive or inconclusive.

SMILES	FLuc modulator	SMN2 splice up	NPC1 prom act	Rab9 promoter act	ELG1 genotoxic
O=C(NCc1cccs1)C1CCCN1C(=O)Nc1ccc(F)cc1 (configuration not stated)	n	x	n	n	n
COc1cccc(CNC(=O)C2CCN(c3nnc(-n4c(C)ccc4C)s3)CC2)c1	n	n	x	x	x
O=C(c1cnn(-c2ccccc2)c1)c1ccc2ccccc2c1O	7.6µM	13µM	u	u	u
O=c1oc2ccccc2cc1-c1nc(-c2ccccc2)no1	0.536µM	11.2µM	0.447µM	1.12µM	u
Cc1noc(-c2ccc(Cl)cc2)c1C(=O)O/N=C(\N)c1ccc(C(C)(C)C)cc1	n	x	n	n	n
N#Cc1c(C(F)(F)F)cc(=O)n2c1[nH]c1ccccc12	27µM	x	n	n	n
CSc1ccccc1OCc1cc(C(=O)N2CCSCC2)no1	u	x	2.2µM	1.4µM	n
Cc1cnc(NC(=O)c2ccco2)s1	21µM	u	u	u	u
COc1ccc(/C(C)=N\NC(=O)CSc2nnc(C)s2)cc1	n	n	n	n	n
O=C(c1cc(Cl)nc2ccccc12)N1CCc2ccccc2C1	n	n	n	n	n
Cc1csc(NC(=O)C2CCCO2)n1 (configuration not stated)	n	u	n	n	n
O=C(COC(=O)c1cc2ccccc2oc1=O)Nc1cccc(S(=O)(=O)N2CCCCCC2)c1	n	n	n	n	u
COC(=O)CCCC(=O)NC1CCCc2c1cnn2-c1ccc(F)cc1F (configuration not stated)	n	x	n	n	n
O=C(Nc1ccc(F)c(F)c1)c1ccc2c(c1)OCO2	9.5µM	n	2.5µM	u	3.7µM
Cc1cc(C)n(-c2cc(C(C)(C)C)nc3c(-c4ccccc4)cnn23)n1	1.9µM	x	2.5µM	2.8µM	u
O=C1NN(c2ccccc2)C(=O)/C1=C/c1ccc(-c2ccc(Cl)c(C(=O)O)c2)o1	u	n	n	n	n
CCOc1ccc(S(=O)(=O)Nc2ccn(C)n2)cc1	n	x	n	n	n
Brc1c(CSc2nc3ccccc3o2)nc2ncccn12	15.1µM	n	u	u	u
COc1ccc(S(=O)(=O)N2CC(C)N(C(=O)N3CCOCC3)C2)cc1 (configuration not stated)	n	x	n	n	n
O=C1/C(=C/c2ccco2)CCC1C1CCCC1 (configuration not stated)	8.5µM	n	n	n	23µM
CCOC(=O)c1c(C)[nH]c(CCC(=O)NCc2ccccc2C)c1C	n	x	x	x	x
O=C(COc1ccc2ccccc2c1Br)N1CCCCC1	15µM	x	n	u	18µM
O=C(N/N=C/c1ccc(F)cc1)c1ccc(OCc2ccccc2)cc1	n	x	n	n	n
C=CCOC(=O)NC(c1ccc(F)c(F)c1)C(C(C)=O)C(=O)OC (configuration not stated)	x	n	x	x	x
O=c1cc(/C=C/c2c(F)cccc2Cl)[nH]c2ccccc12	u	n	u	u	n
SMILES	FLuc modulator	SMN2 splice up	NPC1 prom act	Rab9 promoter act	ELG1 genotoxic
CCCn1c(SCC(=O)NC2CCCCC2)nnc1-c1ccco1	n	x	n	n	n
Fc1ccc(F)c(C2=NNC(=Nc3ccccc3F)SC2)c1	12µM	n	u	n	u
CC(=O)c1sc(-c2ccccc2)cc1N	u	x	n	n	n
Nc1ccccc1SSc1ccccc1N	11µM	x	n	n[1.84 µM]	n
Cc1ccc(CSc2n[nH]c(N)n2)cc1	n	x	n	n	n
CCN(c1ccc(NC(=O)COC(=O)c2cccs2)cc1)C(C)C	8.5µM	u	n	n	n
COc1ccccc1C(=O)Nc1cccc(NC(=O)c2ccccc2OC)n1	u	x	n	n	n
O=C(c1csnn1)N1CCC2(CCCN(C(c3ccccc3)c3ccccc3)C2)CC1	x	n	x	x	x
COCCCNC(=O)c1ccc(Cn2c(SCc3cccc(C)c3)nc3cccnc32)cc1	11µM	x	x	x	x
CC1=NN(C(N)=S)C(=O)C1N=Nc1ccc(Cl)cc1Cl (configuration not stated)	24µM	x	3.2µM	4.5µM	u
COc1ccc(NC(=O)c2ncn[nH]2)cc1	15.1µM	n	n	n	n
COc1ccc(Nc2nc(Nc3ccc(OC)cc3OC)nc(N3CCOCC3)n2)c(OC)c1	n	n	x	x	x
Cc1ccc(-c2noc(-c3ccccc3NC(=O)C3CC(=O)N(c4ccccc4C)C3)n2)cc1 (configuration not stated)	n	x	x	x	x
O=C(Nc1ccc2c(c1)OCO2)c1cccc(Cl)c1	9.5µM	16µM	3.2µM	2.2µM	u
Nc1cccc(-c2cn3cc(C(F)(F)F)cc(Cl)c3n2)c1	1.9µM	7.9µM	1µM	1.6µM	u
O=C(c1cccc(C(F)(F)F)c1)N1CCc2c([nH]c3ccccc23)C1C(F)(F)F (configuration not stated)	n	x	n	n	n
COc1cc2c(cc1OC)C(c1ccccc1)NC(C)(C)C2 (configuration not stated)	n	x	n	n	n
Cc1[nH]c2ccc(C(=O)OCC(=O)Nc3cccc(S(N)(=O)=O)c3)cc2c1C	16.9µM	x	n	n	n
Cc1ccccc1OCC(=O)OCC(=O)c1ccc(OC(=O)c2ccccc2)cc1	n	n	n	n	n
CC(NC(=O)C1CCN(C(=O)Nc2ccccc2)CC1)c1ccccc1 (configuration not stated)	n	x	n	n	n
O=C(O)c1ccc(Cn2nnc3sc4c(c3c2=O)CCCC4)cc1	13µM	n	n	u	u
NNC(=O)c1ccc(COc2ccc3ccccc3c2)cc1	6.01µM	x	u	n	n
COc1cc(NC(=O)c2csc3c2CCCC3)ncn1	3.4µM	13µM	3.5µM	3.5µM	4.1µM
COc1ccc(Nc2cc(C)c3c(O)cccc3n2)cc1	21µM	x	n	n	n
CN(C)c1ccc(N2CN=C3SCC(=O)N3C2)cc1	11µM	n	n	n	u
SMILES	FLuc modulator	SMN2 splice up	NPC1 prom act	Rab9 promoter act	ELG1 genotoxic
CC(=O)NC(NC(=S)Nc1cccc(Br)c1)C(Cl)(Cl)Cl (configuration not stated)	n	x	n	n	n
C[n+]1cccc(/C=C\c2ccc3cccc(O)c3n2)c1	x	n[9.22 µM]	x	x	x
CC1CCc2c(sc(NC(=O)c3ccc(Cl)cc3Cl)c2C#N)C1 (configuration not stated)	n	n	x	x	x
CC(C)C(=O)Nc1cccc(C(=O)OCC(=O)c2ccc(Cl)cc2Cl)c1	1.2µM	n	n	n	n
COc1ccc(/C=C/c2nnc(NC(=O)CSc3ccc(Cl)cc3)s2)cc1	n	10µM	u	u	u
CCOc1ccc(CNC(=O)CCCn2ccc3cc(S(=O)(=O)N4CCCC4)ccc32)cc1	17µM	x	n	n	n
C(=N\n1cnnc1)/c1ccc(OCc2ccccc2)cc1	u	n	n	n	u
O=c1nc2sc3ccccc3n2c(=O)n1-c1ccc(Cl)cc1	n	20µM	3.16µM	2.82µM	u
O=C(CSc1nc2ccccc2[nH]1)N1CCCCC1	21.3µM	10µM	u	3.55µM	8.2µM
CCC(C(=O)Nc1ccc(C)c(Cl)c1)n1c(=O)c(-c2ccccc2NC(C)=O)nc2ccccc21 (configuration not stated)	n	x	x	x	x
O=C(NCc1ccccn1)C1CCCCC1	n	n	n	n	n
CCOC(=O)c1sc(NC(=O)c2ccc(Br)o2)cc1C	3.4µM	11µM	4µM	1.6µM	2.3µM

Screening data as filed in PubChem.
